Assay results published in PubChem BioAssay (NCI).
This is part of a sample that, as a whole, favours compounds with a hit. Of some 79,000 tested, about 15% had one in any assay. No stated cut-off is given here; in the data, active means growth inhibition above about 70%; inactive means the rest.

Key:
[1] = NCI Yeast Anticancer Drug Screen. Data for the rad50 strain (AID 155);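 further: 0% = growth of vehicle-only cultures of the same strain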; details: S. cerevisiae rad50 strain growth inhibition; at 50.0 µM; stronger effect = higher value
Method in brief: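 DNA repair mutant yeast, compound exposure, growth read-out; inhibition is taken relative to vehicle.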

[2] = NCI Yeast Anticancer Drug Screen. Data for the mec2-1 strain (AID 157); details: S. cerevisiae mec2-1 strain, at 50.0 µM, stronger effect = higher value
Method in brief: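 Strain: mec2-1 (DNA repair/cell cycle alteration). Compound exposure, then growth measured; inhibition expressed relative to vehicle.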

[3] = NCI Yeast Anticancer Drug Screen. Data for the sgs1 mgt1 strain (AID 161);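 further: 0% = growth of cultures given vehicle only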; details: S. cerevisiae sgs1 mgt1 strain, at 50.0 µM, stronger effect = higher value
Method in brief: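 Test agents were incubated with a DNA-repair-mutant yeast strain. Growth was then read and compared against vehicle-treated controls.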

[4] = NCI Yeast Anticancer Drug Screen. Data for the cln2 rad14 strain (AID 165);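 further: 0% = growth equal to vehicle treated cultures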; details: S. cerevisiae cln2 rad14 strain, at 50.0 µM, stronger effect = higher value
Method in brief: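 Compounds are applied to the cln2 rad14 yeast strain, and growth is then compared with that of vehicle-treated cultures to give inhibition.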

[5] = NCI Yeast Anticancer Drug Screen. Data for the bub3 strain (AID 167); details: S. cerevisiae bub3 mutant strain, at 50.0 µM, stronger effect = higher value
Method in brief: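 In this screen, a yeast mutant lacking normal mitotic checkpoint function is challenged with compound. Relative growth versus vehicle gives the inhibition value.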

[6] = NCI Yeast Anticancer Drug Screen. Data for the mlh1 rad18 strain (AID 175); details: S. cerevisiae mlh1 rad18 strain growth inhibition; at 50.0 µM; stronger effect = higher value
Method in brief: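 Read-out is yeast growth inhibition, calculated against vehicle-only controls. The compound was applied to a strain engineered with DNA damage repair alterations.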

Measured: growth inhibition

Nc1ccc(N=Nc2ccc(N)cc2)cc1
inactive: [1] 12.7% | [2] 6.5% | [3] -13.7% | [4] -8.9% | [5] 11.2% | [6] 2.5%

COc1c(NC(=O)CC(C)=O)cccc1NC(=O)CC(C)=O
inactive: [1] -1.2% | [2] 14.4% | [3] -2.05% | [4] 7.95% | [5] -8.25% | [6] -11.3%

COc1ccc(OCC(C)(C)O)cc1
inactive: [1] -12.6% | [2] -0.4% | [3] 5.6% | [4] 0.2% | [5] -11.2% | [6] -2.55%

COc1ccccc1-c1cc(=O)c2cc(C)cnc2[nH]1
inactive: [1] 5.6% | [2] 5.5% | [3] -0.5% | [4] -30.9% | [5] 4.65% | [6] 13.9%

c1ccc(CN2CCCCC2)nc1
inactive: [1] -12.9% | [2] -20.7% | [3] -11.1% | [4] 10.6% | [5] -10.2% | [6] -10.2%

CN(C)CCCSc1n[nH]c(=O)[nH]c1=O
inactive: [1] 6.4% | [2] 2.5% | [3] -11.3% | [4] -19.7% | [5] 1.6% | [6] -10.1%

CCOCC1c2ccccc2CCN1Cc1c[nH]c2ccccc12 (stereo unspecified)
inactive: [1] 9.65% | [2] -21.2% | [3] -2.85% | [4] -5.15% | [5] 0.6% | [6] -4.55%

CC1=CC2C3C(=O)NC(=O)C3C1C1C3C(=O)NC(=O)C3C21 (stereo unspecified)
inactive: [1] -25% | [2] -3.9% | [3] 1.2% | [4] -18.6% | [5] 2.45% | [6] 16.4%

OCC(O)COc1ccc(OCc2ccccc2)cc1 (stereo unspecified)
inactive: [1] 2.65% | [2] -12.1% | [3] -3.4% | [4] -21.5% | [5] -5.05% | [6] -20.3%

CS/C1=C(\c2ccc(C)cc2)N(c2ccccc2)C(=O)C(=O)N(c2ccccc2)/C(c2ccc(C)cc2)=C(/SC)SS1
inactive: [1] 12.2% | [2] -27.1% | [3] 2.9% | [4] 3% | [5] 8% | [6] 12.5%

O=C1CNC(=O)N1Nc1ccccc1
inactive: [1] -9.35% | [2] -2.55% | [3] -2.35% | [4] -26.6% | [5] 4% | [6] -5.3%

O=C(O)c1ccc2c(Cl)ccc3c2c1CC3
inactive: [1] 11.7% | [2] -0.8% | [3] 9.05% | [4] -32.5% | [5] -26.2% | [6] 21.5%

Cc1[nH]c(=O)nc(N(CCO)/N=C/c2ccc(Cl)cc2)c1C(=O)Nc1ccc(Cl)cc1
inactive: [1] 6.7% | [2] 38.6% | [3] -18.1% | [4] 12.4% | [5] -13.3% | [6] -36%

O=C(NN=C1CCCCC1)NN=C1CCCCC1
inactive: [1] -40.2% | [2] -10.8% | [3] -29.2% | [4] -2.4% | [5] -6.55% | [6] -0.4%

COc1cc(CC(NC(=O)c2ccccc2)C(C)=O)cc(OC)c1OC (stereo unspecified)
inactive: [1] -9.7% | [2] 9.35% | [3] -5.4% | [4] -26.2% | [5] 27.8% | [6] -4.1%

CC(C)(C)C(=O)C(C#N)C(=O)C(C)(C)C
inactive: [1] 8.75% | [2] -19.9% | [3] -7.45% | [4] 16.1% | [5] -19.9% | [6] -14.2%

CCOC(=O)C(=CNc1ccc(S(N)(=O)=O)cc1)C(=O)OCC
inactive: [1] 13.7% | [2] 7.95% | [3] -31.1% | [4] 5.6% | [5] -14% | [6] -26.2%

CCOC(=O)C1Oc2ccccc2O1
inactive: [1] 11.8% | [2] -14.6% | [3] -7% | [4] -41.1% | [5] -13.1% | [6] -10.8%

CC(C)N(CCC#N)C(=S)Nc1cccc2ccccc12
inactive: [1] 17.1% | [2] 10.1% | [3] 19.6% | [4] 14.9% | [5] 12.2% | [6] -8.2%

NCC(O)CSc1ccccc1 (stereo unspecified)
inactive: [1] -10.6% | [2] 4.15% | [3] -6.85% | [4] -16.7% | [5] -1.3% | [6] -6.8%

O=C(O)COc1c(Cl)cc(Cl)c2cccnc12
inactive: [1] 28.9% | [2] -3.85% | [3] -15.7% | [4] -16.9% | [5] -63.2% | [6] -4.45%
